# “And” between values parts separate entries of the source, which are not always exact repeats. Identical values can stand only once. Values without a mark were called inactive. Inconclusive results are not listed. Where a call stands in place of a potency, no number is given. The source made the active and inactive calls. Unless noted, the call rests on the fitted dose curve; in most records, active means well fitted curve in the direction sought with a large enough effect; inconclusive means small, poorly fitted or top-dose-only effect, or another doubt; inactive means no such curve, though single readings can be large; an effect the other way counts as inactive or inconclusive.
# What was measured:
# [1] = molecular target: Guanine nucleotide-binding protein G(i) subunit alpha-1 (Homo sapiens) (UniProt P63096); assay: qHTS Assay for Inhibitors of RGS12 GoLoco Motif Activity (Green Fluorophore) (AID 879);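 further: negative values mean loss of peptide binding seen as reduced polarization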
# Sequence of Guanine nucleotide-binding protein G(i) subunit alpha-1 (Homo sapiens) (P63096 whole entry, looked up): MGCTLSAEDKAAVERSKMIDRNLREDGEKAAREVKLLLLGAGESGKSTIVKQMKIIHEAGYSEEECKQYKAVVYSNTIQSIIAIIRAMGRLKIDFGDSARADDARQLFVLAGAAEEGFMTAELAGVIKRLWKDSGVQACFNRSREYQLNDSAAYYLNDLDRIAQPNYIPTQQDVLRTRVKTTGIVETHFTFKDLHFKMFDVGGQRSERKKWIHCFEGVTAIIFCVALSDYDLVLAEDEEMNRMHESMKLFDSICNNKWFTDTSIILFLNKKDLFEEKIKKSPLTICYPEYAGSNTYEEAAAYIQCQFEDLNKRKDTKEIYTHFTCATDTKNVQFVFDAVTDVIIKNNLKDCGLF
# Outline: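 A drop in FITC polarization marked displacement of the FITC-tagged RGS12 GoLoco peptide (10 nM) from Gαi1 (50 nM). Compounds were incubated 10 min at room temperature in Tris pH 7.5 buffer containing 150 mM NaCl, 0.1 mM GDP and 0.05% NP40; unlabeled peptide titration served as control.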
# [2] = molecular target: Cytochrome P450 3A4 (Homo sapiens) (UniProt P08684); assay: qHTS Assay for Activators of Cytochrome P450 3A4 (AID 885); further: nearly all actives have a fitted effect of over 65% in size
# Sequence of Cytochrome P450 3A4 (Homo sapiens) (P08684 whole entry, looked up): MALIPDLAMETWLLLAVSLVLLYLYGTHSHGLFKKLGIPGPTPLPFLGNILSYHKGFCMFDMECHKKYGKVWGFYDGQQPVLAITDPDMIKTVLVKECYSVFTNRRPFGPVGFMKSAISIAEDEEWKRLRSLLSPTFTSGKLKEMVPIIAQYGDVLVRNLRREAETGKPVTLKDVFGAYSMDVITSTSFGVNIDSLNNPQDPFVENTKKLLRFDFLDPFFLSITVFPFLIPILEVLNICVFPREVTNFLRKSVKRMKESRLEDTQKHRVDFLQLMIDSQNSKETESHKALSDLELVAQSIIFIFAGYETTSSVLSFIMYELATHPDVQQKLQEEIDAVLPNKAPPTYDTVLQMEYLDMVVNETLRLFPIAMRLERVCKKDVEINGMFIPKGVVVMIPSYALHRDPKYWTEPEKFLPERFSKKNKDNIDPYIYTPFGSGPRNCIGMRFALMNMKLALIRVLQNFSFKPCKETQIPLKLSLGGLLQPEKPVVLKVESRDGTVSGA
# Outline: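 Activators are scored by enhanced luminescence from CYP3A4 conversion of luciferin-PPXE (25uM, equal to KM) to luciferin, after 60 min at RT with an NADPH-regenerating system.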
# [3] = qHTS Assay for Identification of Small Molecule Antagonists for NFkB Signaling Pathway (AID 895; active means well fitted inhibition curve with a large enough effect in the signal ratio, with a control signal flat, not every such curve was filed as active; the % refers to the signal ratio; further: potency means the concentration at half of the fitted maximal effect)
# Outline: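 Beta-lactamase reporter read-out (460 and 530 nm emission ratio, 405 nm excitation, 2 hrs substrate loading RT) after 5 hr stimulation with 10 pM TNF alpha in compound-treated NFkB-bla ME-180 cells in low-serum medium.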
# [4] = qHTS Assay for Identification of Small Molecule Agonists for Thrombopoietin (TPO) Signaling Pathway (AID 917)
# Outline: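 Cell-based luciferase reporter screen. Mouse Ba/F3 line stably expressing human TPO receptor; IL-3 removed overnight before plating. Co-treatment with compound and EC50 TPO (26 pM), 24 hrs at 37 C, then luminescence.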
# [5] = molecular target: Pyruvate kinase (Leishmania mexicana) (UniProt Q27686); assay: qHTS Validation Assay for Inhibitors of Leishmania Mexicana Pyruvate Kinase (AID 945)
# Sequence of Pyruvate kinase (Leishmania mexicana) (Q27686 2-499 E452W): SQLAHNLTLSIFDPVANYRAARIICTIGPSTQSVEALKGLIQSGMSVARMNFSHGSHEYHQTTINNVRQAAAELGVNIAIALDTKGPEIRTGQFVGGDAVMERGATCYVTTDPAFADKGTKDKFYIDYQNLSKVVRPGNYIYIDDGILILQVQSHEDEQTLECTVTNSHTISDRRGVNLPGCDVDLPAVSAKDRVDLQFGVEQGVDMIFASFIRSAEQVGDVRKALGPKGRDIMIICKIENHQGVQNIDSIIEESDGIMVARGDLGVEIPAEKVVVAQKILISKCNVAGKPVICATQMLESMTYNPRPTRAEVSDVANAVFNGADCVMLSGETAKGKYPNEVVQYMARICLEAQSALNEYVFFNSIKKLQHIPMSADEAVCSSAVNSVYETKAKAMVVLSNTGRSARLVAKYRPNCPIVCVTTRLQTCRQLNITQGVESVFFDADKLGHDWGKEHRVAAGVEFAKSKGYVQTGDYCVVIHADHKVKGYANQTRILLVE
# Outline: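 Mutant LmPYK (E451W), 0.2 nM, plus 0.5 mM PEP and 0.1 mM ADP in 50 mM imidazole pH 7.2 containing 0.01% Tween 20 and 0.05% BSA. Incubated 1 h at room temperature; luminescence via PKLight, normalized to DMSO.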
# [6] = molecular target: Cytochrome P450 2C9 (Homo sapiens) (UniProt P11712); assay: qHTS Assay for Inhibitors and Substrates of Cytochrome P450 2C9 (AID 883); further: nearly all actives have a fitted effect of over 60% in size; further: potency means the concentration at half of the fitted maximal effect
# Sequence of Cytochrome P450 2C9 (Homo sapiens) (P11712 whole entry, looked up): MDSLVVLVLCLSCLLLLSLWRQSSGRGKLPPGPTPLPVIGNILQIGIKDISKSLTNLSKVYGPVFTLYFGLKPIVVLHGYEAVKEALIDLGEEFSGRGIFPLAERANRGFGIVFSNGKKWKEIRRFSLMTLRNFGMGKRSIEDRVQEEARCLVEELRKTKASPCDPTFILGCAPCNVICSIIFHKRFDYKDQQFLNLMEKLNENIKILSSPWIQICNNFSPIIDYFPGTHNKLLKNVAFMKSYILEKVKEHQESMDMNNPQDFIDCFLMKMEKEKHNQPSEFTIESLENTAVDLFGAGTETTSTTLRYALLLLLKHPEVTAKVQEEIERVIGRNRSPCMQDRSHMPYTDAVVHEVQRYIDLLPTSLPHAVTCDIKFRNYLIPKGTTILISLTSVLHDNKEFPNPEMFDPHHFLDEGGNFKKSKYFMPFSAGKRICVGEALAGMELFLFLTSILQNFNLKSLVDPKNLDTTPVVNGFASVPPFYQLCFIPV
# Outline: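 Inhibition of CYP2C9 is scored as loss of luminescence, with 57uM sulphaphenazole defining 100% inhibition. Substrate Luciferin-H is used at 100uM, equal to its KM; enzyme at 10nM in 25mM KPO4, 60 min at 37C with NADPH regeneration.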
# [7] = molecular target: Cytochrome P450 2D6 (Homo sapiens) (UniProt P10635); assay: qHTS Assay for Inhibitors and Substrates of Cytochrome P450 2D6 (AID 891); further: nearly all actives have a fitted effect of over 60% in size; further: potency means the concentration at half of the fitted maximal effect
# Sequence of Cytochrome P450 2D6 (Homo sapiens) (P10635 whole entry, looked up): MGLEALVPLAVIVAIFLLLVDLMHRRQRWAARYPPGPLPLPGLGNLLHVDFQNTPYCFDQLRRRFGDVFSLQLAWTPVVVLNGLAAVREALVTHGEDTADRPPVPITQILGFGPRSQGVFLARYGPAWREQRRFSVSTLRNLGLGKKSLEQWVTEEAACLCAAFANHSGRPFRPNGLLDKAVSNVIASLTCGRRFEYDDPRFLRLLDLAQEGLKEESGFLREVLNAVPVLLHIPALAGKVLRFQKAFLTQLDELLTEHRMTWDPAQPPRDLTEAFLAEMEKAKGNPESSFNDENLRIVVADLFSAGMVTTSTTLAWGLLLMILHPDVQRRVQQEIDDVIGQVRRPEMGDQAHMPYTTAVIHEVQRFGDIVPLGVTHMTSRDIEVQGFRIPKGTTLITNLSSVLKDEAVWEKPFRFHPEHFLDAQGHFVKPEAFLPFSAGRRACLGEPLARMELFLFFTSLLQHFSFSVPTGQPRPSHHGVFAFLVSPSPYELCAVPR
# Outline: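 Luminescent read-out of luciferin formed by 5 nM human CYP2D6 demethylating 30 uM Luciferin-ME EGE (Km level) over 60 min at room temperature after NADPH regeneration addition. Data normalized to full inhibition by 1.43 uM quinidine.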
# [8] = molecular target: Cytochrome P450 2C19 (Homo sapiens) (UniProt P33261); assay: qHTS Assay for Inhibitors and Substrates of Cytochrome P450 2C19 (AID 899); further: nearly all actives have a fitted effect of over 60% in size; further: potency means the concentration at half of the fitted maximal effect
# Sequence of Cytochrome P450 2C19 (Homo sapiens) (P33261 whole entry, looked up): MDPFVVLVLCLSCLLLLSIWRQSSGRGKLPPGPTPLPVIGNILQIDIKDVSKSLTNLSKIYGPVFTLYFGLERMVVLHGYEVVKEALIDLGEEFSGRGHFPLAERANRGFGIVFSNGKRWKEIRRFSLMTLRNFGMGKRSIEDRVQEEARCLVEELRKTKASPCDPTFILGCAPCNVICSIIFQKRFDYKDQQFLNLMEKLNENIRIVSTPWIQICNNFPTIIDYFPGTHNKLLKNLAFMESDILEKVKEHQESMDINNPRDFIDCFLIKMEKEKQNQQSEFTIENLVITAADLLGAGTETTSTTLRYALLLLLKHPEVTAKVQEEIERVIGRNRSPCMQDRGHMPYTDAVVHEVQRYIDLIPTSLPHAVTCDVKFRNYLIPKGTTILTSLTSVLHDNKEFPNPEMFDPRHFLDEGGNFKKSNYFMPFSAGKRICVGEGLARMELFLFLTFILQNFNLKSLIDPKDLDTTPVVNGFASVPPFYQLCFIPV
# Outline: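 5nM enzyme + 10uM Luciferin-H EGE (=KM), 50mM KPO4; cpd pin-transferred, 10 min 37C; NADPH regen, 60 min 37C; stopped w/ luciferin detection reagent, 20 min; luminescence. Normalized to 57uM ketoconazole (AC100).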
# [9] = molecular target: Muscarinic acetylcholine receptor M1 (Rattus norvegicus) (UniProt P08482); assay: qHTS Assay for Antagonists of Acetylcholine Muscarinic M1 Receptor: Kinetic Measurement of Intracellular Calcium Response (AID 943); further: nearly all actives have a fitted effect of over 75% in size; further: potency means the concentration at half of the fitted maximal effect
# Sequence of Muscarinic acetylcholine receptor M1 (Rattus norvegicus) (P08482 whole entry, looked up): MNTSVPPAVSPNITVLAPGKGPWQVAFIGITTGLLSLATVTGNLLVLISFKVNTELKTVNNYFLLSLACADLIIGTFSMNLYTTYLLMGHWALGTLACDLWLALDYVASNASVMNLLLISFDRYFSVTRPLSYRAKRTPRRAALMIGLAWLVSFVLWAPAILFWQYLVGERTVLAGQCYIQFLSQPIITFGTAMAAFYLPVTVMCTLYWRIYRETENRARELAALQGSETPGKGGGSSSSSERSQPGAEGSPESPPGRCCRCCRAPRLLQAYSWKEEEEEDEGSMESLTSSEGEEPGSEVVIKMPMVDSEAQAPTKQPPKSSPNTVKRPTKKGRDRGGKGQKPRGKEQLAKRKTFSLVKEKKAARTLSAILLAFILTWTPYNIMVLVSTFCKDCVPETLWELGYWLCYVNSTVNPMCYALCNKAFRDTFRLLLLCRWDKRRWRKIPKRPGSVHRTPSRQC
# Outline: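 Quantitative HTS in CHO-M1 (rat receptor) cells: 10 min compound exposure ahead of 100 nM carbachol, Fluo-4 fluorescence followed 4 min, value expressed as peak-to-basal ratio.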
# [10] = Cellular Toxicity (caspase-3) Hek293 (AID 664);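 further: cells exposed to compound for 16 h at 37 °C before readout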
# Outline: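 Apoptosis readout: Caspase-Glo 3/7 signal in human HEK293 cells following 16-hour compound incubation. Responses scaled between DMSO baseline and 100 uM tamoxifen.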
# [11] = Cellular Toxicity (caspase-3) N2a (AID 665);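 further: compound exposure lasted 16 h at 37 °C before readout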
# Outline: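 Concentration-response qHTS: compound-induced caspase-3/7 luminescence in N2a cells (16 h, 37 °C), relative to DMSO and 10 uM staurosporine controls; AC50 obtained using the standard Hill equation.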
# [12] = Cellular Toxicity (caspase-3) NIH 3T3 (AID 666);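 further: caspase signal read after 16 h compound exposure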
# Outline: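 Activity: caspase-3/7 induction, NIH 3T3 cells, 16 hr treatment at 37°C, luminescent Caspase-Glo detection; AC50 via Hill equation.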
# [13] = Cellular Toxicity (caspase-3) Renal Proximal Tubule (AID 667);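 further: cells exposed to compound for 16 hours at 37 °C before detection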
# Outline: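 AC50 derived by standard Hill fit of concentration-response data, normalized between DMSO basal and 10 uM staurosporine as 100% stimulation. Cells: primary rat kidney proximal tubule, 16 h treatment at 37 °C.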
# [14] = molecular target: Cytochrome P450 3A4 (Homo sapiens) (UniProt P08684); assay: qHTS Assay for Inhibitors and Substrates of Cytochrome P450 3A4 (AID 884); further: nearly all actives have a fitted effect of over 50% in size; further: potency means the concentration at half of the fitted maximal effect
# Outline: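 Luminescent readout of luciferin produced by CYP3A4 (20 nM) dealkylation of Luciferin-PPXE, 25 uM (its KM). NADPH-driven reaction ran 60 min at RT after 10 min compound preincubation; data scaled to 57 uM ketoconazole as 100% inhibition.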
# [15] = Confirmation and Secondary Assay for Modulators of Hemoglobin Beta Chain Splicing at IVS2 654 locus (AID 910);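 further: HeLa cells stably carrying EGFP split by mutant beta-globin IVS2-654 intron; per-well total GFP intensity by laser scanning cytometry after 2-day treatment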
# Outline: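 Readout: per-well total peak green fluorescence (488 nm ex, 500–520 nm em) from objects 5–250 µm, reflecting correct splicing of an EGFP-654 reporter. Compounds were applied for 2 days at 37 °C to overnight-plated HeLa EGFP-654 cells; controls were DMSO and 500 nM IVS2-654 PNA.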
# [16] = Cell Viability - LYMP2-001 (AID 921);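 further: series mostly up to about 92 µM; cells exposed to compound for 24 h at 37 °C; nearly all actives have a fitted effect of over 70% in size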
# Outline: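 Steps: seed 2500 lymphoblastoid cells/well; 5 hr, 37 C; add compound; 24 hr, 37 C; CellTiter-Glo reagent, 30 min room temperature; read luminescence. Concentration-response modeled by Hill equation for AC50.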
# [17] = Confirmation and Secondary Assay for Modulators of Hemoglobin Beta Chain Splicing at IVS2 705 locus (AID 930);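 further: HeLa cells stably expressing the EGFP-705 splicing reporter; GFP fluorescence per well restored by corrected splicing of the IVS2-705 intron in EGFP; series mostly up to about 46 µM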
# Outline: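 Stable HeLa line with EGFP disrupted by mutant beta-globin intron 2 (705). Overnight attachment, then 2 days of compound at 37C, 5% CO2. Signal: peak GFP intensity summed over objects 5-250 µm.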
# [18] = Cellular Toxicity (caspase-3) H-4-II-E (AID 663);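 further: cells exposed to compound for 16 hr before readout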
# Outline: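 Caspase 3/7 activation measured by luminescent aminoluciferin substrate cleavage after 16 hr compound treatment of H-4-II-E cells in complete medium. Increase normalized between DMSO (basal) and 100 uM tamoxifen (100%); Hill-equation AC50 from concentration-response.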
# [19] = qHTS Assay for Identification of Small Molecule Agonists for Hypoxia Response Element Signaling Pathway (AID 914; active means well fitted activation curve with a large enough effect in the signal ratio, with a control signal flat, not every such curve was filed as active; the % refers to the signal ratio); conditions: ME-180 (cervical carcinoma) HRE-bla reporter, beta-lactamase ratio, CoCl2, 17 h; activation: stronger effect = higher value
# Outline: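 Reporter activity (beta-lactamase, CCF4 460nm/530nm ratio) in HRE-bla ME-180 cells is recorded after 17 h compound exposure with EC50 CoCl2 at 37 degrees Celsius. AC50 values come from titration data.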
# [20] = qHTS Assay for Identification of Small Molecule Antagonists for Thrombopoietin (TPO) Signaling Pathway (AID 918); conditions: TPO-dependent cell signaling reporter, antagonist mode; further: potency means the concentration at half of the fitted maximal effect; nearly all actives have a fitted effect of over 60% in size
# Outline: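 Antagonist mode at EC50 TPO (26 pM) in IL-3-free medium; murine Ba/F3 cells with human TPO receptor and GPIIb-promoter luciferase, 24 hrs at 37 C before luminescent detection.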
smiles,measurement,setting,value
C[C@]12CCC(=O)C=C1CC[C@@H]1[C@@H]2[C@@H](O)C[C@@]2(C)[C@H]1CC[C@]2(O)C(=O)CO,outcome,[1],inactive
same,outcome,[2],inactive
same,Potency,[3],0.0141 µM (active)
same,outcome,[4],inactive
same,outcome,[5],inactive
C1COC(NC(C2CC2)C2CC2)=N1,outcome,[1],inactive
same,Potency,[6],inactive
same,outcome,[2],inactive
same,Potency,[7],0.398 µM (active)
same,Potency,[8],inactive
same,outcome,[4],inactive
same,Potency,[9],inactive
same,outcome,[5],inactive
CCCC(CCC)C(=O)O,outcome,[10],inactive
same,outcome,[11],inactive
same,outcome,[12],inactive
same,outcome,[13],inactive
same,outcome,[1],inactive
same,Potency,[14],inactive
same,Potency,[15],inactive
same,outcome,[4],inactive
same,Potency,[16],inactive
same,Potency,[17],inactive
same,outcome,[5],inactive
Nc1nc2c(ncn2COCCO)c(=O)[nH]1,outcome,[1],inactive
same,Potency,[14],inactive
same,outcome,[4],inactive
same,Potency,[17],inactive
same,outcome,[5],inactive
NS(=O)(=O)c1cc2c(cc1Cl)NC=NS2(=O)=O,outcome,[18],inactive
same,outcome,[10],inactive
same,outcome,[11],inactive
same,outcome,[12],inactive
same,outcome,[13],inactive
same,outcome,[1],inactive
same,Potency,[15],inactive
same,activation,[19],13.9% and 2.11% and -1.51%
same,outcome,[4],inactive
same,Potency,[16],inactive
same,Potency,[17],inactive
same,outcome,[5],inactive
O=C1CCc2cc(OCCCCc3nnnn3C3CCCCC3)ccc2N1,outcome,[1],inactive
same,outcome,[2],inactive
same,Potency,[7],inactive
same,Potency,[8],inactive
same,Potency,[15],inactive
same,Potency,[17],inactive
same,outcome,[5],inactive
N=c1nc(N2CCCCC2)cc(N)n1O,outcome,[1],inactive
same,Potency,[6],inactive
same,Potency,[7],inactive
same,Potency,[8],inactive
same,Potency,[15],inactive
same,outcome,[4],inactive
same,Potency,[17],inactive
same,Potency,[9],inactive
same,outcome,[5],inactive
OC(CN1CCC(Cc2ccc(F)cc2)CC1)c1ccc(Cl)cc1 (stereo not given),outcome,[1],inactive
same,Potency,[14],inactive
same,Potency,[9],0.398 µM (active)
same,outcome,[5],inactive
CC(C)(Sc1ccc(CCN(CCCCC2CCCCC2)C(=O)NC2CCCCC2)cc1)C(=O)O,outcome,[1],inactive
same,Potency,[6],31.6 µM (active)
same,Potency,[14],3.98 µM (active)
same,outcome,[2],inactive
same,Potency,[7],inactive
same,Potency,[3],14.1 µM (active)
same,Potency,[8],inactive
same,outcome,[4],inactive
same,Potency,[9],inactive
same,outcome,[5],inactive
CCc1ccc(CCOc2ccc(CC3SC(=O)NC3=O)cc2)nc1 (stereo not given),outcome,[2],inactive
same,Potency,[15],inactive
same,Potency,[17],inactive
O=C(O)COCCN1CCN(C(c2ccccc2)c2ccc(Cl)cc2)CC1 (stereo not given),Potency,[15],inactive
same,Potency,[17],inactive
Cc1[nH]c(=O)c(C#N)cc1-c1ccc2nccn2c1,outcome,[1],inactive
same,outcome,[4],inactive
same,outcome,[5],inactive
CCCc1nn(C)c2c(=O)[nH]c(-c3cc(S(=O)(=O)N4CCN(C)CC4)ccc3OCC)nc12,Potency,[15],inactive
same,Potency,[17],inactive
N#Cc1ccc(C(c2ccc(C#N)cc2)n2cncn2)cc1,activation,[19],-2.88%
Cc1cnc(NC(=O)C2=C(O)c3ccccc3S(=O)(=O)N2C)s1,outcome,[1],inactive
same,Potency,[3],inactive
same,Potency,[15],inactive
same,Potency,[17],inactive
same,outcome,[5],inactive
CCN(c1ccccc1)c1cc(NC)[n+](C)c(C)n1,Potency,[7],3.98 µM (active)
CC(C[N+](C)(C)C)OC(N)=O (stereo not given),Potency,[14],inactive
same,Potency,[15],inactive
same,Potency,[17],inactive
O=NN(CCCl)C(=O)NCCCl,outcome,[1],inactive
same,Potency,[15],inactive
same,outcome,[4],inactive
same,Potency,[17],inactive
same,outcome,[5],inactive
Nc1nc2ccc(OC(F)(F)F)cc2s1,outcome,[1],inactive
same,outcome,[4],inactive
Cc1cn[nH]c1,outcome,[1],inactive
same,outcome,[4],inactive
same,outcome,[5],inactive
Cc1cc2c(C(C)C)c(O)c(O)c(C=O)c2c(O)c1-c1c(C)cc2c(C(C)C)c(O)c(O)c(C=O)c2c1O,Potency,[15],inactive
same,Potency,[17],inactive
COc1ccc2nc(S(=O)Cc3ncc(C)c(OC)c3C)[nH]c2c1 (stereo not given),Potency,[6],inactive
same,outcome,[2],inactive
same,Potency,[7],inactive
same,activation,[19],-6.85% and -23.9%
Cc1ccc2c(c1)C(=O)[C@@]1(O)CCN(c3ccccc3)C1=N2,Potency,[8],7.94 µM (active)
NC[C@H](O)c1ccc(O)c(O)c1,outcome,[1],inactive
same,outcome,[5],inactive
CN1CCN(CCCN2c3ccccc3Sc3ccc(C(F)(F)F)cc32)CC1,outcome,[1],inactive
same,Potency,[15],inactive
same,Potency,[20],15.8 µM (active)
same,Potency,[17],inactive
same,outcome,[5],inactive
CCN(CC)CCCC(C)Nc1ccnc2cc(Cl)ccc12 (stereo not given),Potency,[15],inactive
same,Potency,[17],inactive
NCCc1ccc(O)c(O)c1,outcome,[1],inactive
same,Potency,[15],inactive
same,Potency,[17],inactive
same,Potency,[9],inactive
same,outcome,[5],inactive
CCCc1nc2c(C)cc(-c3nc4ccccc4n3C)cc2n1Cc1ccc(-c2ccccc2C(=O)O)cc1,Potency,[15],inactive
same,Potency,[17],inactive
CC(C)(C)NCC(O)c1ccc(O)c(CO)c1 (stereo not given),Potency,[15],inactive
same,Potency,[17],inactive
CCn1cc(C(=O)O)c(=O)c2cc(F)c(N3CCNC(C)C3)c(F)c21 (stereo not given),Potency,[14],inactive
same,Potency,[15],inactive
same,Potency,[17],inactive
Cc1[nH]c(=O)c(C#N)cc1-c1ccncc1,outcome,[1],inactive
same,outcome,[4],inactive
same,outcome,[5],inactive
NC(=O)c1ccc(-c2nc(-c3ccc4c(c3)OCO4)c(-c3ccccn3)[nH]2)cc1,outcome,[2],inactive
CCN(CC)CCCC(C)Nc1nc(C)cc(Nc2ccc3nc(C)cc(N)c3c2)n1 (stereo not given),Potency,[14],inactive
CNC[C@H](O)c1cccc(O)c1,outcome,[1],inactive
same,outcome,[4],inactive
same,Potency,[9],inactive
same,outcome,[5],inactive
Cc1ccccc1C(OCCN(C)C)c1ccccc1 (stereo not given),Potency,[15],inactive
same,Potency,[17],inactive

# Source: PubChem BioAssay (NCATS)
